Sm TGR inh: blocks Schistosoma mansoni thioredoxin glutathione reductase; Q962Y6; purified TGR, DTNB reduction, TNB absorbance 405 nm; Potency, µM (doses to about 114 µM), usual class: inhibitors; actives 3% (n = 360,000); AID 485364; also: nearly all actives have a fitted effect of over 60% in size
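TGR 20 nM + NADPH 100 uM (dispensed conc.), cpd preinc 15 min RT; start with NADPH (500 uM addition) then DTNB (15 mM addition). Kinetic TNB absorbance, 405 nm filter. Four-parameter Hill fit across titration.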
CHX counter: counter-screen for Shiga toxin inhibitors: cycloheximide protein synthesis inhibition | AID 2314 | cell reporter, cycloheximide protein synthesis inhibition counterscreen | max response, % | actives 12% (n = 300,000); in the data active = max response mostly above about 13%, no sharp cut-off; inactive = mostly below about 14%; also: read at 38.3 µM for the half of the compounds with a filed dose
TbPYK inhibitor: blocks Trypanosoma brucei pyruvate kinase; Q57TT1; TbPYK enzyme, Kinase-Glo Plus ATP luminescence, 45 min; AID 624173; actives 0.12% (n = 410,000); Potency, µM (highest dose often 76.8 µM), hits mostly inhibitors; also: nearly all actives have a fitted effect of over 50% in size
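TbPYK + substrate in 50 mM TEA pH 7.2, 100 mM KCl, 10 mM MgCl2, 0.05% BSA, 0.01% Tween-20; cpd pinned; ADP 130 uM final; 45 min RT; Kinase-Glo Plus 10 min; luminescence endpoint.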
Giardia FBPA inh: blocks Giardia fructose-bisphosphate aldolase activity | purified Giardia FBPA | actives 0.71% (n = 290,000) | Potency, µM (top dose mostly 59.6 µM), most hits filed as inhibitors; also: nearly all actives have a fitted effect of over 55% in size
Target sequence (A8B2U2 whole entry, looked up): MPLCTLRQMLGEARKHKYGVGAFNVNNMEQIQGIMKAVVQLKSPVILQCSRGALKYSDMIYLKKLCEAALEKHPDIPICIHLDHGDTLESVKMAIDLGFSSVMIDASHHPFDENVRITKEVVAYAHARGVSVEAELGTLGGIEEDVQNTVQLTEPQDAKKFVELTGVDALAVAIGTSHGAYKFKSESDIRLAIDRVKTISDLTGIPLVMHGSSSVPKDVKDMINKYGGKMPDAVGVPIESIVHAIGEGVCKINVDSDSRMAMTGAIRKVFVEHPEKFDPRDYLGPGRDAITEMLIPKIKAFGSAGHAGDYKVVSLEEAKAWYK
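Giardia FBPA (40 nM reagent) was preincubated 10 min at RT with compound (up to 57.5 uM final), then substrate plus GAPDH/TPI/NAD/arsenate coupling system with diaphorase/resazurin was added; resorufin fluorescence (525/598 nm) was read after 20 min.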
Shiga toxin inh: inhibitors of Shiga toxin in Vero cells | Vero cells, Shiga toxin protein synthesis inhibition reporter | inhibition, % at 38.7 µM | actives 9.2% (n = 290,000) | AID 2315; in the data active = inhibition mostly above about 28%, no sharp cut-off; inactive = mostly below about 43%
LmPK inhibitor: LmPK (Leishmania mexicana) enzyme inhibition; purified LmPK, Kinase-Glo ATP luminescence, 1 h; Potency, µM (series often up to 57.5 µM), usual class: inhibitors; actives 0.37% (n = 290,000)
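0.1 nM LmPK, 0.5 mM PEP, 0.1 mM ADP; 50 mM imidazole pH 7.2, 7 mM MgCl2, 50 mM KCl; 1 h RT. Kinase-Glo luminescence readout, normalized to no-enzyme (full inhibition) and uninhibited wells.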
A number is an active result; . = inactive; ? = inconclusive; / = no result given; + = active, no number; [ ] = another dose, or the depositor's remark. This is one part of a sample in which hits are shown more often than they occur. Unless noted, calls follow the shape of the dose curve; as a rule, active = well fitted curve in the direction sought with a large enough effect; inconclusive = small, poorly fitted or top-dose-only effect, or another doubt; inactive = no such curve, though single readings can be large; an effect the other way counts as inactive or inconclusive.

SMILES | Sm TGR inh | CHX counter | TbPYK inhibitor | Giardia FBPA inh | Shiga toxin inh | LmPK inhibitor
C=CCNC(=O)c1ccc(-n2cccc2)cc1 | . | 30 | . | . | . | .
N/C(=N\OC(=O)Cc1ccccc1)c1ccccn1 | . | 28 | . | . | . | .
CCN1C(C(=O)c2ccccc2)=C(OC(=O)c2ccc(Cl)cc2)c2ccccc2S1(=O)=O | . | / | . | / | / | /
O=C(N/N=C/c1ccsc1)c1c[nH]c2ccccc12 | . | 47 | . | . | 67 | .
CC1(C(=O)NCc2cccc3ccccc23)CCN1C(=O)C1(c2ccccc2)CCCC1 (stereo not drawn) | / | / | . | / | / | /
CC(C)(C)c1nn(-c2ccccc2)c2[nH]c(=O)c(CNCc3ccco3)cc12 | . | . | . | . | . | .
Cn1c(SCc2cccnc2)nnc1-c1c[nH]c2ccccc12 | . | . | . | . | . | .
CN(C(=O)c1cccnc1)c1nnc(-c2cccnc2)s1 | . | . | . | . | . | .
ClC1=C(Cl)[C@]2(Cl)[C@@H]3[C@@H]4C[C@@H]([C@H]5O[C@@H]45)[C@@H]3[C@@]1(Cl)C2(Cl)Cl | / | / | . | / | / | /
C(=C/c1nccc2c1[nH]c1ccccc12)/c1ccc2c(c1)OCO2 | . | . | . | . | 40 | .
COc1ccc([C@]23Cc4cc(OC)c(OC)cc4C(O2)C2=C(CC(C)(C)CC2=O)O3)cc1 | .[22.9 µM] | . | / | .[12.9 µM] | . | .[11.5 µM]
COc1ccc(C(=O)N2CCC(CCC(=O)Nc3cccc(C)c3)CC2)cc1 | . | . | . | / | . | .
Cc1ccc2nc(SC(C)C(=O)N3CCOCC3)[nH]c2c1 (stereo not drawn) | . | 43.9 | . | . | 79.3 | .
Cn1c(=O)c2cn(-c3ccc4c(c3)OCCO4)cc2n(C)c1=O | ? | 67.1 | . | ? | . | .
Cc1noc(C)c1-c1ccc2ncnc(NCCN3CCOCC3)c2c1 | / | / | / | . | / | /
CCCCCCCCCCCNC(=O)c1ccoc1C | 18µM | . | . | . | . | .
COc1ccc(NC(=O)c2ccc(-c3ccccc3Cl)o2)cc1 | . | 42.8 | . | . | . | .
CCCCn1c(SCC(=O)NCc2ccccc2)nc2ccc(N3CCOCC3)cc2c1=O | . | . | . | ? | . | .
COc1cc(CNc2ccc(CNc3ncn[nH]3)cc2)cc(Cl)c1OCc1ccccc1 | . | . | . | . | . | .
COc1cccc(OC)c1OCCCOc1cccc2cccnc12 | / | 21 | . | . | 127 | .
COc1ccc(C(=O)NC(=O)COC(=O)c2ccc3ncsc3c2)cc1 | . | 32 | / | ? | 35 | .
CCc1ccc(C2c3c(n[nH]c3C)C(=O)N2c2ccc(C)cc2)cc1 (stereo not drawn) | . | / | . | / | / | /
CC(C)NC(=O)c1ccc(CSCc2ccccc2Cl)o1 | . | 26.5 | . | . | . | .
COc1ccc(Br)cc1CNC(=O)c1cnc2sc(N3CCCCCC3)nn2c1=O | . | / | . | / | / | /
Cc1cccc(NC(=O)C(=O)NCC(c2ccc3c(c2)OCO3)N2CCOCC2)c1C (stereo not drawn) | . | / | . | / | / | /
SMILES | Sm TGR inh | CHX counter | TbPYK inhibitor | Giardia FBPA inh | Shiga toxin inh | LmPK inhibitor
CCCCCCCCC#CCC#CCC#CCCCC(=O)O | / | / | / | . | / | /
Cc1ccc(/C=C/C(=O)c2nc3ccccc3[nH]2)cc1 | . | 45 | . | . | 68 | .
O=C(O)c1cccc(-n2cc(-c3cccc(C(F)(F)F)c3)cn2)c1 | . | 54 | . | . | 118 | .
Cc1nn2c3c(cnc2c1-c1ccccc1)C(=O)CC(c1ccco1)C3 (stereo not drawn) | 35µM | . | . | . | . | .
CC1CCN(C(CC(=O)c2ccccc2)C(=O)c2ccccc2)CC1 (stereo not drawn) | / | / | 20µM | / | / | /
Cc1ccccc1-c1nnc(SCC(=O)N2CCCC2)o1 | . | 44.4 | . | . | 79.6 | .
O=C(NCc1ccccn1)c1c(Cl)cccc1Cl | . | . | . | . | . | .
Cc1cccc(N/C(N)=N/c2nc(C)c(Cc3ccccc3)c(=O)[nH]2)c1 | . | . | . | . | . | .
C[C@@H](O)[C@@H]1C(=O)N2C(C(=O)O)=C([C@H]3CCCO3)S[C@H]12 | / | / | . | / | / | /
CN(C(=O)c1ccco1)c1nc(CC(=O)Nc2ccccc2)cs1 | . | . | . | . | + | .
Cc1ncoc1C(=O)Nc1ccc(Oc2ccccc2)cc1 | . | 54 | . | . | 153 | .
COC(=O)c1ccccc1NCC(=O)c1ccc(OC)cc1 | . | . | . | . | . | .
CCOC(=O)N1CCN(C(=O)CCCOc2ccccc2)CC1 | . | 29 | . | . | 113 | .
CCOC(=O)Cn1c(=O)oc2cc(S(=O)(=O)N3CCN(C(=O)c4ccco4)CC3)ccc21 | . | . | . | . | . | .
Cc1ccc(/C=N/NC(=O)c2cccc3ccccc23)o1 | . | . | . | . | . | .

Screening data deposited in PubChem by National Center for Advancing Translational Sciences (NCATS).
